In PubChem BioAssay one finds composite z-score and z-score data, which are given here for nine compounds.

The source made the active and inactive calls.

The test system of assay [1] is PRMT1 (protein arginine N-methyltransferase 1). Kind of assay: small molecules binding arginine methyltransferase PRMT1 – biochemical, small-molecule microarray, 635 nm fluorescence, primary screen (AID 1088).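 Further: binding of Prmt1 protein to compounds spotted on small-molecule microarray slides.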 Conditions: higher = more signal.
A short description of assay [2]: growth effects on S. cerevisiae YJM789 – YJM789 clinical isolate, OD600, 24 h, basal, primary screen (AID 1089).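 Further: growth of clinical yeast isolate S. cerevisiae YJM 789 seeded 1000 cells per well; test concentration not given here.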 The settings on record: higher = more signal, called active from +8 up or from −8 down.
Assay [3] in a line: S. pombe growth modifiers, basal conditions – strain 972, OD600, 24 h, no modulator, primary screen (AID 1090).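 Further: basal condition with compound alone and no growth modifier present; test concentration not given here.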 The settings on record: S. pombe 972 growth, higher = more signal, called active from +8 up or from −8 down.
Assay [4] can be described thus: budding yeast growth modifiers under rapamycin – strain BY4716, OD600, 96 h, primary screen (AID 1091). Further: test concentration not given here. Conditions: S. cerevisiae BY4716 + rapamycin, higher = more signal, called active from +8 up or from −8 down.
The target of assay [5] is Torsin-1A-interacting protein 2 (Homo sapiens) (UniProt Q8NFQ8). Put plainly: small molecules binding lysate-expressed LULL1 – cell lysate, human LULL1 lysate, 635/667 nm fluorescence, primary screen (AID 1092).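 Further: probe is lysate of COS7 cells overexpressing human LULL1; score merges per-feature 667 nm fluorescence with signal-to-noise.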 The settings on record: small-molecule microarray, hLULL1 lysate binding, 635 nm fluorescence; higher = more signal.
A short description of assay [6]: optical density change of DRC41 E. coli – strain DRC41, OD650, 24 h, E. coli filamentation project, primary screen (AID 1093).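 Further: MC1000 strain lacking acrAB efflux and sulA so SOS filamentation is blocked; test concentration not given here.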 Conditions: E. coli DRC41 growth, higher = more signal, called active from +8 up or from −8 down.
The nature of assay [7]: probe aLefty2 binding to arrayed compounds – biochemical, biotinylated probe, 635/667 nm fluorescence, primary screen (AID 1094).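 Further: score merges spot fluorescence near 667 nm with spot signal-to-noise ratio.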 Conditions: small-molecule microarray, higher = more signal.
The test system of assay [8] is Noggin (protein binding on small-molecule microarray). Kind of assay: small molecules binding Noggin protein – biochemical, 635/667 nm fluorescence, primary screen (AID 1095).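 Further: score merges 667 nm feature fluorescence with signal to noise over triplicate slides.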 Conditions: 635 nm fluorescence, higher = more signal.
In assay [9] the target is Neurogenic locus notch homolog protein 3 (Homo sapiens) (UniProt Q9UM47). Kind of assay: small molecules binding NOTCH3 protein – biochemical, 635/667 nm fluorescence, primary screen (AID 1096). Conditions: small-molecule microarray, 635 nm fluorescence, higher = more signal.
The nature of assay [10]: probe aEGFR binding to arrayed compounds – biochemical, biotinylated probe, 635/667 nm fluorescence, primary screen (AID 1097).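 Further: probe is a biotinylated anti-EGFR antibody binding compounds printed on slides; score combines fluorescence near 667 nm and signal to noise of each spot.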 The settings on record: small-molecule microarray, higher = more signal.
The test system of assay [11] is Plasmodium falciparum Sir2 (PF13_0152, Sir2A). Put plainly: Plasmodium falciparum Sir2A binding compounds – biochemical, small-molecule microarray, 635 nm fluorescence, primary screen (AID 1098).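 Further: score merges spot fluorescence intensity with its signal-to-noise ratio.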 Conditions: fluorescence 635 nm, higher = more signal.
Assay [12] can be described thus: probe aDKK1 binding to arrayed compounds – biochemical, biotinylated probe, 635/667 nm fluorescence, primary screen (AID 1099).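 Further: score merges 667nm spot fluorescence with signal to noise across triplicate slides; reference of the scale not given here.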 The settings on record: small-molecule microarray, higher = more signal.
The nature of assay [13]: probe aCHRDL2 binding to arrayed compounds – biochemical, biotinylated probe, 635/667 nm fluorescence, primary screen (AID 1100). The settings on record: small-molecule microarray, higher = more signal.
The nature of assay [14]: change in splice reporter luminescence, either direction, cell-based, HEK293, spliceosome inhibition project, primary screen (AID 1101).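 Further: HEK293 cells carrying a splicing-competent luciferase reporter gene; test concentration not given here.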 Conditions: HEK293 splicing luciferase reporter, 24 h, higher = more signal, called active from +8 up or from −8 down. On the technique in general: A reporter such as luciferase makes a cellular process visible.
The target of assay [15] is Fibroblast growth factor 10 (Homo sapiens) (UniProt O15520). Kind of assay: compounds binding fibroblast growth factor 10 – biochemical, small-molecule microarray, 635 nm fluorescence, primary screen (AID 1102). Conditions: FGF10 binding, fluorescence 635 nm, higher = more signal.
In assay [16] the test system is glycogen synthase kinase-3 (GSK3A per assay name; protocol says GSK3B). Kind of assay: compounds binding glycogen synthase kinase-3 – biochemical, small-molecule microarray, 635 nm fluorescence, GSK3A, primary screen (AID 1103). Further: the record names both GSK3A and GSK3B. The settings on record: fluorescence 635 nm, higher = more signal.
Assay [17] has as its target Epidermal growth factor receptor (Homo sapiens) (UniProt P00533). Put plainly: compounds binding epidermal growth factor receptor – biochemical, small-molecule microarray, 635 nm fluorescence, primary screen (AID 1104).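 Further: score merges 667 nm emission intensity with spot signal to noise over triplicate slides.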 Conditions: EGFR binding, higher = more signal.
For assay [18], the target named is Follistatin-related protein 3 (Homo sapiens) (UniProt O95633). Kind of assay: compounds binding follistatin-related protein 3 – biochemical, small-molecule microarray, 635 nm fluorescence, primary screen (AID 1105).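 Further: score merges emission near 667 nm and signal to noise per printed spot across three slides.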 The settings on record: FSTL3 binding, higher = more signal.
In assay [19] the target is Dickkopf-related protein 1 (Homo sapiens) (UniProt O94907). Put plainly: small molecules binding DKK1 protein – biochemical, small-molecule microarray, 635 nm fluorescence scan, primary screen (AID 1106).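 Further: score merges emission near 667 nm with signal to noise over three replicate slides.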 Conditions: higher = more signal.
For assay [20], the system named is Inhibin beta A chain (activin A). Put plainly: small molecules binding activin A – biochemical, small-molecule microarray, 635 nm fluorescence scan, primary screen (AID 1107).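 Further: mouse activin A protein probed at 4.33 µg/mL on printed slides; score merges bound-protein fluorescence near 667 nm with spot signal-to-noise.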 Conditions: INHBA, higher = more signal.

Epidermal growth factor receptor (Homo sapiens), sequence (P00533 whole entry, looked up): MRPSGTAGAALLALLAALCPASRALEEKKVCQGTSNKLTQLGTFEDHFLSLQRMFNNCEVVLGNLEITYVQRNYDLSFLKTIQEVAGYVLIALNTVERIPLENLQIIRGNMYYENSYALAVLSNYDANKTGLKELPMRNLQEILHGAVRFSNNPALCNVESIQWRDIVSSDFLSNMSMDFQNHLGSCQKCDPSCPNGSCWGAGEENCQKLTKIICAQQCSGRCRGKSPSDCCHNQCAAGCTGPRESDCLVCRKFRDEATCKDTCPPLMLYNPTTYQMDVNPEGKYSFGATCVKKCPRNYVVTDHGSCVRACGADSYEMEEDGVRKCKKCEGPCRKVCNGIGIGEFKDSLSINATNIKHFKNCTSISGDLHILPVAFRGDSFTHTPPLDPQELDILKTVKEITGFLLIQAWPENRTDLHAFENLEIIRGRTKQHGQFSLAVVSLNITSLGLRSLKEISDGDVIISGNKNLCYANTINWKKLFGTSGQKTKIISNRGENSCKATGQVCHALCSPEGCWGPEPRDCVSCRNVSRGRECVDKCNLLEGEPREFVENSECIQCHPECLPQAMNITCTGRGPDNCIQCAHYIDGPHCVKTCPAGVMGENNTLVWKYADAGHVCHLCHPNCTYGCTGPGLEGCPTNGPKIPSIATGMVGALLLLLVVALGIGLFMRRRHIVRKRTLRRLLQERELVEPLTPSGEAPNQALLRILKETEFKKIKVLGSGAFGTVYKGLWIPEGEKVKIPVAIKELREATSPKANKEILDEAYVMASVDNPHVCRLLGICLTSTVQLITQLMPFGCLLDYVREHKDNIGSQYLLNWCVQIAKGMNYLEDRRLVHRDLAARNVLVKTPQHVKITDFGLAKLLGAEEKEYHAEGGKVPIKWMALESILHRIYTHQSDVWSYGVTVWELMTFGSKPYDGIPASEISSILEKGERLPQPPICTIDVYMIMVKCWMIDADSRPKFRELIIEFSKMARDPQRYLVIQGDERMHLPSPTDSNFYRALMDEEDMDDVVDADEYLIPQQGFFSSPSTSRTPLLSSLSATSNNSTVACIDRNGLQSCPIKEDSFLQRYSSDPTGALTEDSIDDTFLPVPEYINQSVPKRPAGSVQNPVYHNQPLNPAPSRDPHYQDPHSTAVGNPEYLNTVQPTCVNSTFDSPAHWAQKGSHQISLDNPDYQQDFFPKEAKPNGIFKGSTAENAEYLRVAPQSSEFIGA
Fibroblast growth factor 10 (Homo sapiens), sequence (O15520 whole entry, looked up): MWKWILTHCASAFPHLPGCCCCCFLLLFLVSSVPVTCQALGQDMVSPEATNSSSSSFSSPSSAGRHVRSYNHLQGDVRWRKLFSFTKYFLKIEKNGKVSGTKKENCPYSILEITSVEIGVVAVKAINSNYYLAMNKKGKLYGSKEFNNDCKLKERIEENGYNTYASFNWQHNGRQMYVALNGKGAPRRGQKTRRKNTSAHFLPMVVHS
Neurogenic locus notch homolog protein 3 (Homo sapiens), sequence (Q9UM47 whole entry, looked up): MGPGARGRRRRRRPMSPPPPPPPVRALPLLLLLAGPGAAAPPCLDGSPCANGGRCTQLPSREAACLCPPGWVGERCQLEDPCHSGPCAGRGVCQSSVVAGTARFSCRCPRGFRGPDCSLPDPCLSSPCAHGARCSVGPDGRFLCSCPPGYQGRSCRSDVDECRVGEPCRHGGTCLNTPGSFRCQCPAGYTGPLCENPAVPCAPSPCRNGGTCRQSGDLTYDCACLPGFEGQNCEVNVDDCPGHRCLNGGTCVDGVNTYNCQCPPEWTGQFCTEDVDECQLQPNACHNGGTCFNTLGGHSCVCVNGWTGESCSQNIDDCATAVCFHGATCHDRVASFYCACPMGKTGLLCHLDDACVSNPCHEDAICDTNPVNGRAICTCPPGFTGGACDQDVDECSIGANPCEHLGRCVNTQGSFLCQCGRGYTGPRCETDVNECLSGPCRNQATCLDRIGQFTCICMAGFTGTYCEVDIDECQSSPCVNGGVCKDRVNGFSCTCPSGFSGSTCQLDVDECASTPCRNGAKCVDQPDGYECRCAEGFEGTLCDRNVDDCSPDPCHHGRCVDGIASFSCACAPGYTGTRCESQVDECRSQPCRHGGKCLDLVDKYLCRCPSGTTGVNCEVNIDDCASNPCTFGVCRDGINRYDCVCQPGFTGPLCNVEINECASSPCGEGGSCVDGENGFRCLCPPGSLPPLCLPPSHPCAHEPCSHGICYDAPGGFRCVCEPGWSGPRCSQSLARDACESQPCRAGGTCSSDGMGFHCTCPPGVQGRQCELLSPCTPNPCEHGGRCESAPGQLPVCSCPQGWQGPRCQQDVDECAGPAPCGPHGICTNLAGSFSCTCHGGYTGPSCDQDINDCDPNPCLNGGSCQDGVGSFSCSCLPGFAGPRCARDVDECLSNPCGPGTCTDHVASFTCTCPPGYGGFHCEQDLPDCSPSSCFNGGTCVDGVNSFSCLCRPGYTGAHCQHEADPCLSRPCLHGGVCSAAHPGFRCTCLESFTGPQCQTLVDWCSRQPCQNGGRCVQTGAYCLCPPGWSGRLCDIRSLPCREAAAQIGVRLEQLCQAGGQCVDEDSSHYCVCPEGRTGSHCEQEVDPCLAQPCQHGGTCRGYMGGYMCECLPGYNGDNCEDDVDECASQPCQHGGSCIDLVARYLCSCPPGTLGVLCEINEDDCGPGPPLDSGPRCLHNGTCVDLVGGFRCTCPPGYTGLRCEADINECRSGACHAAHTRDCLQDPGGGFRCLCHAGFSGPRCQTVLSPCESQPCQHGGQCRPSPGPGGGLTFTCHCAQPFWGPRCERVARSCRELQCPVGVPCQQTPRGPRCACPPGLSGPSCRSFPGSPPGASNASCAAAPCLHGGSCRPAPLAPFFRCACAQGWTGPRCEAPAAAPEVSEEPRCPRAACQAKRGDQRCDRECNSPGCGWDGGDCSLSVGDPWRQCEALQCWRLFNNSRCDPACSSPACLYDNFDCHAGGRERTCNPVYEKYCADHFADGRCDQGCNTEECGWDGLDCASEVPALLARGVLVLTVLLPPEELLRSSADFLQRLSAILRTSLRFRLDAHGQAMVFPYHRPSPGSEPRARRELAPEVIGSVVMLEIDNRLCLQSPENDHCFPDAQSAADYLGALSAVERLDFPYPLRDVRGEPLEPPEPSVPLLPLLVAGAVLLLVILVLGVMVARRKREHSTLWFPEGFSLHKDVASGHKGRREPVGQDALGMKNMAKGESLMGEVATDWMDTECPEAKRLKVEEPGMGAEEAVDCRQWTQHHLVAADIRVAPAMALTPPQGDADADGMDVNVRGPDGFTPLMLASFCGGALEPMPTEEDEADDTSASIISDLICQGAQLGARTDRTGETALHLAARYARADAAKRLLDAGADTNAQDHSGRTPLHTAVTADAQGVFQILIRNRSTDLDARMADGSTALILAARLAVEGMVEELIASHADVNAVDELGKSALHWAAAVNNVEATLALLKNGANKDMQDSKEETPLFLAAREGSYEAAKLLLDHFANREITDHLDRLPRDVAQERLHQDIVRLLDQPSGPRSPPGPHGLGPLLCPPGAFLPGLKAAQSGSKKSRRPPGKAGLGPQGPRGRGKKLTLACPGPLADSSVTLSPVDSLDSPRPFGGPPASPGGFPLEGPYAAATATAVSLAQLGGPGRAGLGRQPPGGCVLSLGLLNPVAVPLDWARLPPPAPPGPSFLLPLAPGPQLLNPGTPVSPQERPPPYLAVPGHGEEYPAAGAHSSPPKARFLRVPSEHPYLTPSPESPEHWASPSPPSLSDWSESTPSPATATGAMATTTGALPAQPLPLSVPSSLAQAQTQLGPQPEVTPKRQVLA
Torsin-1A-interacting protein 2 (Homo sapiens), sequence (Q8NFQ8 whole entry, looked up): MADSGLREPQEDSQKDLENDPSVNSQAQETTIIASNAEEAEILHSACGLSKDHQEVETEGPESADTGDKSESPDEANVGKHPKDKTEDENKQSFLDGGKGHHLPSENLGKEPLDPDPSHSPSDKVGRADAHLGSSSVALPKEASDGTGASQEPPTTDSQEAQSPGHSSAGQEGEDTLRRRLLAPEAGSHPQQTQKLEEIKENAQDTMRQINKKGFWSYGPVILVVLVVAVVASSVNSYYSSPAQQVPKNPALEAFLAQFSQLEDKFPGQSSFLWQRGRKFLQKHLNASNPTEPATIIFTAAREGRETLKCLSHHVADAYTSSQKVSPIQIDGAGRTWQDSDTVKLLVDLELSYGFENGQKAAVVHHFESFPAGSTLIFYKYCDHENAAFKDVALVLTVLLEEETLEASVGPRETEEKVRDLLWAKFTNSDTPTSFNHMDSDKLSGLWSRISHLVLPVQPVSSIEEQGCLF
Dickkopf-related protein 1 (Homo sapiens), sequence (O94907 whole entry, looked up): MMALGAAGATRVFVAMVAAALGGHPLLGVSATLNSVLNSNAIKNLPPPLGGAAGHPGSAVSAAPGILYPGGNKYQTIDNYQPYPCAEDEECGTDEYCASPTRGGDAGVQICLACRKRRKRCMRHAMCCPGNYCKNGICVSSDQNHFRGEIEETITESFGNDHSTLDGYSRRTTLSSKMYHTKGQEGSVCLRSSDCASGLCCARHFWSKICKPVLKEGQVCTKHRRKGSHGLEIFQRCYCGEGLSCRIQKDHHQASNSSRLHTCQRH
Follistatin-related protein 3 (Homo sapiens), sequence (O95633 whole entry, looked up): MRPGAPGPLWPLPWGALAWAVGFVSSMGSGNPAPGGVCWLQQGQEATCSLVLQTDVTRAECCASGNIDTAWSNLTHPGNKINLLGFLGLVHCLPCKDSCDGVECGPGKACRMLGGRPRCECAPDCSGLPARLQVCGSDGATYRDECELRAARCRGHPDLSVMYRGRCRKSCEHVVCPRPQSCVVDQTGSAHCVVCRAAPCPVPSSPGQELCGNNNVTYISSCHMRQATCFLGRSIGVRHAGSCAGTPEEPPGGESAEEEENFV

Turning to `O=C1C2C=CC(C(O)c3ccccc3)N(n3cnnc3)C2C(=O)N1Cc1ccccc1` (stereo not given), the composite z-score in [1] was 0.345; in [5], 1.28; in assay [7], 0.116; in assay [8] it was -0.0596; in [9], -0.163; in assay [10], -0.0112. Besides, the composite z-score in [11] was 0.0854; in assay [12] it was 0.446; in assay [13], 0.908; in [15], 0.0573; in assay [16], -0.279; in [17], 0.392. The composite z-score in assay [18] was -0.117; in assay [19], -0.433; in [20], 1.46. Further, the z-score in [2] was -1.3 (inactive); in [3], 0.264 (inactive); in assay [4], -0.881 (inactive); in [6], -0.734 (inactive); in assay [14] it was -0.524 (inactive).
Turning to `CC(C)NC(=O)[C@@]1(Cc2ccccc2I)c2ccccc2C(=O)N(C2CCCCC2)[C@H]1c1ccc(CO)cc1`, the composite z-score is 1.53 in [1]; 3.4 in assay [5]; 0.261 in assay [7]; 0.128 in assay [8]; 1.14 in assay [9]; 0.0861 in assay [10]. Also, the composite z-score in [11] was found to be 1.02; in [12], 0.65; in [13], 0.793; in assay [15], 1.1; in [16] it was 1.2; in [17] it was 0.118. The values for the composite z-score in [18], in assay [19] and in [20] were 1.35, 0.4 and 0.386, respectively. In addition, the z-score was 0.401 (inactive) in assay [2]; -2.09 (inactive) in assay [3]; -1.03 (inactive) in assay [4]; -0.432 (inactive) in [6]; 0.129 (inactive) in assay [14].
As for `COC(=O)C1=CC(c2ccc(CO)cc2)=CC(c2cccs2)N(Cc2cccc(OC(F)(F)F)c2)C=C1C(=O)OC` (stereo not given), the composite z-score in assay [1] was 1.27; in assay [5], 3.31; in assay [7], 0.006; in assay [8] it was -0.0249; in [9], 1.13; in assay [10] it was -0.0187. The composite z-score in [11] is 1.49; in [12] it was -0.0873; in assay [13], 0.428; in [15] it was 0.945; in [16], 1.26; in assay [17], -0.41. Also, the values for the composite z-score in [18], in assay [19] and in [20] were 0.568, -0.0789 and 1.09, respectively. Besides, the z-score in assay [2] is -0.107 (inactive); in assay [3] it was -1.75 (inactive); in [4] it was 0.434 (inactive); in assay [6], 0.241 (inactive); in assay [14], 0.939 (inactive).
For `C=C(CCCC)/C(=C/C[C@@H](OC(=O)c1ccncc1)c1cccc(OCCO)c1)c1cc(C(=O)OC)ccc1OC`, the composite z-score in assay [1] is 1.36; in [5], 0.48; in assay [7] it was -0.0102; in [8], 1.37; in assay [9], 1.04; in [10], 0.0376. In addition, the composite z-score in [11] was 0.953; in assay [12], -0.0661; in assay [13], 0.273; in assay [15], 0.74; in assay [16], 0.764; in assay [17], 0.53. Further, the composite z-score stood at 0.933 in assay [18], 0.438 in assay [19] and 0.482 in assay [20]. Further, the z-score in [2] was 0.526 (inactive); in assay [3], -1.17 (inactive); in assay [4] it was 0.289 (inactive); in [6], 1.27 (inactive); in [14], 0.151 (inactive).
For `CO[C@H]1O[C@H](CO)[C@@H](OC(=O)Nc2ccc3c(c2)OCO3)[C@H](OC(=O)Nc2ccccc2)[C@@H]1OC(=O)Nc1ccccc1`, the composite z-score in [1] was 1.55; in assay [5] it was 3.33; in assay [7], -0.0798; in [8], 1.02; in [9], 0.915; in assay [10], -0.144. The composite z-score is 0.966 in assay [11]; 0.0085 in assay [12]; 0.0249 in assay [13]; 1.46 in [15]; 1.16 in assay [16]; -0.228 in assay [17]. Further, the composite z-score was 0.479 in [18], -0.0463 in [19] and -0.0204 in assay [20]. Besides, the z-score was 0.738 (inactive) in assay [2]; 0.51 (inactive) in assay [3]; 4.42 (inactive) in assay [4]; -1.17 (inactive) in assay [6]; -0.788 (inactive) in assay [14].
As for `COc1cc2c(cc1OC)CN(C(=O)[C@H]1[C@@H]3C(=O)O[C@@H](c4ccccc4)[C@@H](c4ccccc4)N3[C@@H](c3ccc(O)cc3)[C@]13C(=O)Nc1ccc(C#CC4(O)CCCCCC4)cc13)CC2`, the composite z-score in [1] is 1.41; in assay [5], 3.75; in assay [7], 0.675; in assay [8], 1.72; in [9], 0.991; in assay [10], 0.221. For the same compound, the composite z-score in assay [11] is 1.75; in [12], 0.458; in assay [13], 0.46; in assay [15], 1.4; in assay [16], 1.36; in [17], 0.853. The composite z-score in [18] is 1.46; in assay [19], 1.1; in [20] it was 0.616. The z-score is 0.377 (inactive) in [2]; 0.0581 (inactive) in assay [3]; 0.695 (inactive) in [4]; 0.206 (inactive) in assay [6]; -0.81 (inactive) in assay [14].
On to `C[C@@H]1CC[C@H]2C(=O)N3[C@@H](CC[C@@H](C)[C@@H]3c3cccc(N4CCOCC4)c3)C(=O)N2[C@H]1c1cccc(Br)c1`, for which the composite z-score in [1] stood at 0.969; in assay [5] it was 1.6; in [7], 0.075; in assay [8], 0.964; in assay [9], 0.981; in [10] it was 0.161. Besides, the composite z-score came to 1.1 in assay [11]; 0.113 in assay [12]; 0.26 in assay [13]; 0.695 in [15]; 0.989 in assay [16]; 0.31 in assay [17]. The composite z-score in [18] is 0.53; in assay [19], 0.327; in assay [20], 0.6. The z-score was -0.586 (inactive) in [2]; -3.26 (inactive) in assay [3]; -1.19 (inactive) in [4]; 0.732 (inactive) in assay [6]; 0.0479 (inactive) in assay [14].
On to `COC(=O)C1=C(C)N(Cc2ccccc2)c2c(C(=O)OC)c(C(=O)OC)c(C(=O)OC)c(=O)n2[C@@H]1c1ccccc1`, for which the composite z-score was 0.269 in assay [1]; 0.309 in [5]; -0.195 in assay [7]; 0.433 in assay [8]; 0.699 in assay [9]; -0.065 in assay [10]. The composite z-score in assay [11] is 0.119; in [12], -0.056; in assay [13], -0.32; in assay [15] it was 0.583; in [16], 0.37; in assay [17], 0.12. In addition, the composite z-score in assay [18] amounted to 0.287; in assay [19], 0.436; in [20] it was 0.16. The z-score in assay [2] is -0.677 (inactive); in assay [3] it was -1.75 (inactive); in assay [4] it was -0.389 (inactive); in [6] it was 0.535 (inactive); in assay [14], -0.449 (inactive).
Take `O=C(NCC(O)CO)[C@]1(Cc2ccccc2)N=C(c2ccc(OCCCO)cc2)O[C@@H]1c1ccccc1` (stereo not given in full): the composite z-score in [1] is 1.26; in [5], 3.43; in assay [7], 0.595; in assay [8], -0.574; in assay [9], -0.0954; in assay [10], 0.107. Besides, the composite z-score in assay [11] was 1.51; in assay [12], 1; in [13] it was 0.955; in assay [15], -0.23; in [16] it was -0.0255; in assay [17], -1.25. Moreover, the composite z-score is -0.376 in [18], -0.197 in [19] and 0.148 in assay [20]. In addition, the z-score in assay [2] is -1 (inactive); in assay [3], -1.56 (inactive); in assay [4] it was -1.81 (inactive); in [6], 0.897 (inactive); in assay [14], -1.47 (inactive).
